From the supplement of paper PMC6555819

Tests used:
Assay in all cases: PBM binding z-score (relative to random genomic background probes); higher = stronger binding; sequences stand for … in GC…GCGATTGACAGCGTAGAATGAAGG
[1] = system: FXR:RXRa (NR concentration 270 nM, RXRa partner concentration 90 nM)
Procedure, shortened: (§1)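 For binding z-scores, the reference was random background probes on custom Agilent 4×180K protein-binding microarrays. These arrays were incubated 1 h with ligand-free nuclear receptor dimers in PBS pH 7.4, 2% milk, 0.02% Triton X-100, 1 mM DTT, 0.2 mg/mL BSA and 0.4 mg/ml salmon testes DNA. Fluorescence was scanned after antibody detection of each partner (one per run) and regression-normalized.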

[2] = system: LXRa:RXRa (NR concentration 270 nM, RXRa partner concentration 90 nM)
Procedure, shortened: as §1

[3] = system: LXRa homodimer (NR concentration 270 nM)
Procedure, shortened: as §1

[4] = system: LXRb:RXRa (NR concentration 270 nM, RXRa partner concentration 90 nM)
Procedure, shortened: as §1

[5] = system: LXRb homodimer (NR concentration 270 nM)
Procedure, shortened: as §1

[6] = system: PPARa:RXRa (NR concentration 270 nM, RXRa partner concentration 90 nM)
Procedure, shortened: as §1

[7] = system: PPARg:RXRa (NR concentration 180 nM, RXRa partner concentration 90 nM)
Procedure, shortened: as §1

[8] = system: PPARg:RXRa 270nM:90nM, anti-RXR (NR concentration 270 nM, RXRa partner concentration 90 nM)
Procedure, shortened: as §1

[9] = system: PPARg:RXRa 30nM:10nM, anti-RXR (NR concentration 30 nM, RXRa partner concentration 10 nM)
Procedure, shortened: as §1

[10] = system: PPARg:RXRa 90nM:30nM, anti-RXR (NR concentration 90 nM, RXRa partner concentration 30 nM)
Procedure, shortened: as §1

[11] = system: PPARg:RXRa DBDmut IVT, anti-RXR (DBD mutation: RXRa K156A/R161A, NR concentration 270 nM, RXRa partner concentration 90 nM)
Procedure, shortened: as §1

[12] = system: PPARg:RXRa IVT, anti-PPARg (NR concentration 270 nM, RXRa partner concentration 90 nM)
Procedure, shortened: as §1

[13] = system: PPARg DBDmut:RXRa IVT, anti-PPARg (DBD mutation: PPARg1 K132A/R137A, NR concentration 270 nM, RXRa partner concentration 90 nM)
Procedure, shortened: as §1

[14] = system: PPARg DBDmut IVT, anti-PPARg (DBD mutation: PPARg1 K132A/R137A, NR concentration 270 nM)
Procedure, shortened: as §1

[15] = system: PPARg homodimer (NR concentration 180 nM)
Procedure, shortened: as §1

[16] = system: PXR:RXRa (NR concentration 270 nM, RXRa partner concentration 90 nM)
Procedure, shortened: as §1

[17] = system: PXR homodimer (NR concentration 270 nM)
Procedure, shortened: as §1

[18] = system: RARa:RXR (NR concentration 270 nM, RXRa partner concentration 90 nM)
Procedure, shortened: as §1

[19] = system: RARa homodimer (NR concentration 270 nM)
Procedure, shortened: as §1

[20] = system: RARb:RXRa (NR concentration 270 nM, RXRa partner concentration 90 nM)
Procedure, shortened: as §1

| Sequence | PBM binding z-score [1] | PBM binding z-score [2] | PBM binding z-score [3] | PBM binding z-score [4] | PBM binding z-score [5] | PBM binding z-score [6] | PBM binding z-score [7] | PBM binding z-score [8] | PBM binding z-score [9] | PBM binding z-score [10] | PBM binding z-score [11] | PBM binding z-score [12] | PBM binding z-score [13] | PBM binding z-score [14] | PBM binding z-score [15] | PBM binding z-score [16] | PBM binding z-score [17] | PBM binding z-score [18] | PBM binding z-score [19] | PBM binding z-score [20] |
| --- | --- | --- | --- | --- | --- | --- | --- | --- | --- | --- | --- | --- | --- | --- | --- | --- | --- | --- | --- | --- |
| CCTTACGGGTCACTCCAGGTTTTAGCATCGGAGT | 4.87 | 5.1 | 0.102 | 2.85 | -0.172 | 4.69 | 3.06 | 3.81 | 0.53 | 2.55 | 2.81 | 3.28 | 2.95 | 0.802 | 3.03 | 3.61 | 0.181 | 4.14 | 0.643 | 3.68 |
| CCGACTGGGCCATCAGGTCATTGATATCAACGTT | 1.52 | 1.05 | 0.75 | 1.38 | -0.6 | 2.19 | 1.69 | 2.75 | 0.458 | 1.85 | 3.07 | 3.51 | -1.33 | -0.437 | 0.811 | 1.47 | 0.46 | 1.85 | -0.257 | 2.04 |
| CCGACTGGGGCAGAAAGGGTACCATACCATCCGG | -0.642 | -0.505 | -0.574 | -0.581 | -1.48 | 0.209 | 0.831 | 0.193 | -0.692 | 0.0495 | 0.57 | 0.77 | -0.394 | -1.37 | -0.287 | -0.615 | -0.768 | -0.429 | -0.298 | 0.605 |
| GGAACGAGGGCAAAGTTGATACCATCTGTCGACG | 1.54 | 1.06 | 0.172 | 1.17 | -0.157 | 4.04 | 6.72 | 6.85 | 6.52 | 7.6 | 3.89 | 3.91 | 0.382 | -0.0769 | 0.593 | 1.61 | 0.644 | 2.09 | 0.0395 | 2.42 |
| CCTCGGAGGACAGAAGGTCAGAGCTGTCCGCTTT | 1.38 | 1.63 | -0.0944 | 1.03 | -0.587 | 1.84 | -0.203 | 0.708 | -0.69 | -0.00592 | 0.195 | -0.199 | -1.36 | -1.28 | 1.06 | 1.35 | -0.13 | 1.93 | 0.441 | 2.89 |
| AGAATGAGATTATACGTAGATCAGGGAAGAAAGT | -0.225 | -0.715 | -0.134 | -0.538 | -0.345 | -0.566 | 1.09 | -0.183 | 0.419 | -0.327 | -0.76 | -0.334 | 0.931 | 0.37 | -0.24 | -0.502 | 0.417 | -0.447 | 0.366 | -0.409 |
| AGTCAAAGTCCACTAGGTAACGTAAGATTCAGCT | -0.195 | -0.249 | -0.162 | -0.0956 | 0.0347 | 0.0628 | 0.58 | 0.278 | 0.0579 | 0.146 | 1.22 | 1.83 | 0.418 | 0.228 | 0.527 | -0.372 | 0.0413 | -0.205 | 0.764 | 1.44 |
| TCATATAGGTAAATGCTTGGTGAAAGTCCGATCT | 0.688 | 0.994 | 0.23 | 0.824 | -0.0277 | 1.12 | 0.522 | 2.24 | 3.68 | 2.72 | 4.12 | 2.04 | 1.15 | 1.07 | 0.653 | 0.501 | 0.156 | 0.651 | 1.11 | 0.221 |
| AATAGAGGGTCATCGTAGGCCAGAGTACGCACAG | 6.8 | 6.19 | 1.56 | 3.89 | 0.604 | 5.5 | 5.46 | 5.11 | 2.13 | 3.89 | 3.35 | 4.01 | 0.835 | 0.46 | 2.99 | 4.34 | 0.066 | 4.67 | 1.33 | 4.25 |
| ACTCGGAGGACCAAGGTCAGAGCTACGCCAGTGA | 1.21 | 0.987 | -0.312 | 0.779 | -0.603 | 1.79 | 0.947 | 1.31 | 0.277 | 0.773 | -0.502 | 0.431 | -1.19 | -0.608 | 1.18 | 1.34 | 0.0514 | 1.88 | -0.14 | 2.86 |
| GCGACTGGTGCAAAGCAGGTTACCATAAGGTTGG | -0.455 | -0.431 | -0.586 | -0.35 | -0.861 | 0.293 | 0.344 | -0.0216 | -0.591 | -0.439 | -0.384 | 0.329 | -0.718 | -1.22 | -0.73 | -0.0682 | -0.682 | 0.163 | -1.27 | -0.0547 |
| TTACTAAGGTGAAGGTCGTTGATCCCTCTGTAGA | 3.06 | 2.12 | 0.0636 | 2.08 | -0.257 | 3.76 | 5.8 | 6.91 | 5.91 | 7.51 | 3.98 | 4.68 | 1.15 | 0.702 | 1.39 | 1.84 | 0.493 | 2.6 | 0.0273 | 2.58 |
| CCTAGTTGGTTAGGAGGTCACACACCGGATATGA | 3.07 | 3.38 | 2.02 | 3.21 | 0.635 | 4.02 | 2.54 | 3.3 | 1.25 | 2.81 | 1.46 | 3.63 | 0.832 | 1.05 | 4.26 | 4.03 | 1.84 | 4.45 | 1.79 | 3.42 |
| GGAACGAGGGCAAAGTCGATAGCATCTGTCGACG | 0.356 | 0.379 | -0.902 | -0.096 | -0.476 | 1.74 | 1.97 | 2.58 | 0.954 | 2.36 | 3.57 | 3.11 | 0.306 | 0.0307 | -0.309 | 0.155 | -0.0717 | 0.0883 | -0.247 | 1.87 |
